Laboratory results: PubChem BioAssay (NCI)
Compounds without any hit were thinned out: in the full panel of roughly 83,000, 20% have a hit.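 In brief: 96-well plates, 48 h treatment, single concentration, percent growth endpoint.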 Values without a mark were called inactive. Active and inactive are the calls of the source. How the source made its calls: active means growth percent below 10; inactive means the rest.

The molecules below were run on HOP-92 NSCLC (assay: NCI-60 one-dose screen, 48 h (100 = growth as untreated, 0 = no growth, -100 = all killed)). Conditions: 10 µM unless noted.

Structure (SMILES)	growth
CCCCCCCCCCCCCCCCCCOc1ccccc1CC(=O)OCCC[N+](C)(C)C	39.6%
Cn1c(-c2c(N)n(Cc3cccnc3)c3nc(C#N)c(C#N)nc23)nc2ccccc21	2.81% (active)
COc1ccc(-c2nc3ccc4[nH]ncc4c3c3c2CCCC3)cc1B(O)O	49.8%
COc1ccc(/C=N/C2=C(C#N)C(c3ccc(OC)cc3)c3ccc4ccccc4c3O2)cc1 (stereo unspecified)	70.3%
COC1=CC(=O)C[C@@H](C)[C@]12Oc1c(Cl)c(OC)cc(OC)c1C2=O	89.4%
Cc1ccc(NS(=O)(=O)c2ccc3c(c2)C2OCCC2C(c2ccc(C(=O)C(C)C)cc2)N3)cc1C (stereo unspecified)	74%
NC(=O)c1ccc[n+](Cc2ccc(Cl)cc2Cl)c1	96%
CC(=O)OC1CCC2(C)C(=CC3C4CCC(=O)C4(C)CCC32)C1 (stereo unspecified)	101%
CNC(=O)CCN1CCN(CC/C=C2\c3ccccc3Sc3ccc(Cl)cc32)CC1	-4.86% (active)
Clc1ccc(-c2c3ccc(=[N+]4CCCCC4)cc-3oc3cc(N4CCCCC4)ccc23)cc1	-70.1% (active)
Cc1nc2c(c(N3CCCc4ccccc43)n1)CCC2	0.664% (active)
N#Cc1c2c(nn(-c3ccccc3)c1=O)C(O)=C([N+](=O)[O-])C(c1ccccc1)C2 (stereo unspecified)	76%
c1ccc2c(c1)nc(CN1CCOCC1)n1cc(N3CCCC3)nc21	-2.06% (active)
N=C1C(c2nc(-c3ccc(Br)cc3)cs2)=C(O)CN1Cc1cccnc1	-47.3% (active)
CC/C=C\C[C@H](O)C/C=C1/C(=O)C=C[C@@H]1C/C=C\CCCCO	48.8%
O=C(CCc1nnc(CN(c2ccccc2)c2ccccc2)o1)c1nc2ccccc2[nH]1	60.6%
Cc1ccc(NCCN(C)C)c2c(=O)c3ccccc3sc12	30.4%
O=C(N/N=C/c1ccncc1)c1ccc(C(F)(F)F)nc1Nc1cccc(C(F)(F)F)c1	3.81% (active)
CC1(c2ccccc2)NC(=O)N(NC(=O)CSc2nc(-c3cccs3)nc3ccccc23)C1=O (stereo unspecified)	77.4%

Structure (SMILES)	growth
NC(=O)c1ccc[n+]([C@@H]2O[C@H](COP(=O)([O-])OP(=O)(O)OC[C@H]3O[C@@H](n4cnc5c(N)ncnc54)[C@H](O)[C@@H]3O)[C@@H](O)[C@H]2O)c1	111%
COc1cc(C2CC(c3cc(OC)c(OCCCOc4ccc(-n5c(/C=C/c6ccccc6)nc6ccccc6c5=O)cc4)c(OC)c3)=NO2)cc(OC)c1OC (stereo unspecified)	42.5%
COc1cc(Cn2ncc3ccc(NC(=O)c4cc5ccccc5oc4=N)cc32)cc(OC)c1OC	71.9%
CCOc1c(C#N)nnc2c(C#N)c(NC(=O)c3ccccc3)nn12	89.3%
COc1cc2c(cc1-c1c(C)noc1C)ncc1nc(C3CCCCC3)n(C3CCC(OC(F)F)CC3)c12 (stereo unspecified)	1.82% (active)
Cc1cc(=O)[nH]c(N=Nc2c(O)[nH]c3ccccc23)n1	101%
COc1ccc(/C=C/c2c(C(=O)/C=C/c3ccc(F)cc3)c(C)nc3ccccc23)cc1	73.5%
CCCCN(CCCC)CC(C)(C)C(O)c1ccc(OC)c2ccccc12 (stereo unspecified)	-9.57% (active)
Cc1c(C)c2c(c(C)c1OCC(=O)O)CC[C@@](C)(CCC[C@@H](C)CCC[C@@H](C)CCCC(C)C)O2	-56.6% [50 µM] (active)
Cn1c(I)c(C#C[Si](C)(C)C)c(=O)n(C(=O)c2ccccc2)c1=O	-27.1% (active)
O=C(NCCCNc1cc(-c2cn(-c3ccccc3)nc2-c2cccc(O)c2)ccn1)c1ccc(F)cc1	14.4%
Cc1ccc2c(c1)Sc1c(ccc3ccccc13)N2	75.3%
O=C(Nc1ccc(-n2cc(-c3ccncc3)c(-c3ccc(Cl)c(O)c3)n2)cc1)N1CCOCC1	90.6%
Cc1cccc(Cc2cnc(NC(=O)c3ccc4nnsc4c3)s2)c1	74.7%
CC(=O)c1ccc(NCC(=O)Nc2ccccn2)cc1	103%
COC(=O)c1ccc(C2Nc3ccc(S(=O)(=O)Nc4ccc(C)c(C)c4)cc3C3OCCC23)cc1 (stereo unspecified)	66%
Cc1ccc(-c2cc(-c3cccnc3)[nH]c(=O)c2C#N)cc1	97.9%
Cn1ccc2c(c1=O)C(=O)c1nccc3c1c-2nc1ccccc13	62.8%
CCc1ccccc1-n1c(N)c(C#N)c(-c2ccc(N(C)C)cc2)c(C#N)c1=O	68.3%

Each molecule was assayed on NCI-H522 lung in the same assay as above. Conditions: 10 µM unless noted.

Structure (SMILES)	growth
CCCCCCCCCCCCCCCCCCOc1ccccc1CC(=O)OCCC[N+](C)(C)C	36.3%
Cn1c(-c2c(N)n(Cc3cccnc3)c3nc(C#N)c(C#N)nc23)nc2ccccc21	76.4%
COc1ccc(-c2nc3ccc4[nH]ncc4c3c3c2CCCC3)cc1B(O)O	48.1%
COc1ccc(/C=N/C2=C(C#N)C(c3ccc(OC)cc3)c3ccc4ccccc4c3O2)cc1 (stereo unspecified)	45.5%
COC1=CC(=O)C[C@@H](C)[C@]12Oc1c(Cl)c(OC)cc(OC)c1C2=O	80.5%
Cc1ccc(NS(=O)(=O)c2ccc3c(c2)C2OCCC2C(c2ccc(C(=O)C(C)C)cc2)N3)cc1C (stereo unspecified)	39.2%
NC(=O)c1ccc[n+](Cc2ccc(Cl)cc2Cl)c1	79.4%
CC(=O)OC1CCC2(C)C(=CC3C4CCC(=O)C4(C)CCC32)C1 (stereo unspecified)	96.9%
CNC(=O)CCN1CCN(CC/C=C2\c3ccccc3Sc3ccc(Cl)cc32)CC1	85%
Clc1ccc(-c2c3ccc(=[N+]4CCCCC4)cc-3oc3cc(N4CCCCC4)ccc23)cc1	-87.7% (active)
Cc1nc2c(c(N3CCCc4ccccc43)n1)CCC2	-18.6% (active)
N#Cc1c2c(nn(-c3ccccc3)c1=O)C(O)=C([N+](=O)[O-])C(c1ccccc1)C2 (stereo unspecified)	77.8%
c1ccc2c(c1)nc(CN1CCOCC1)n1cc(N3CCCC3)nc21	106%
N=C1C(c2nc(-c3ccc(Br)cc3)cs2)=C(O)CN1Cc1cccnc1	68.4%
CC/C=C\C[C@H](O)C/C=C1/C(=O)C=C[C@@H]1C/C=C\CCCCO	-40.2% (active)
O=C(CCc1nnc(CN(c2ccccc2)c2ccccc2)o1)c1nc2ccccc2[nH]1	73.9%
Cc1ccc(NCCN(C)C)c2c(=O)c3ccccc3sc12	16.8%
O=C(N/N=C/c1ccncc1)c1ccc(C(F)(F)F)nc1Nc1cccc(C(F)(F)F)c1	-9.51% (active)
CC1(c2ccccc2)NC(=O)N(NC(=O)CSc2nc(-c3cccs3)nc3ccccc23)C1=O (stereo unspecified)	82.3%

Structure (SMILES)	growth
NC(=O)c1ccc[n+]([C@@H]2O[C@H](COP(=O)([O-])OP(=O)(O)OC[C@H]3O[C@@H](n4cnc5c(N)ncnc54)[C@H](O)[C@@H]3O)[C@@H](O)[C@H]2O)c1	105%
COc1cc(C2CC(c3cc(OC)c(OCCCOc4ccc(-n5c(/C=C/c6ccccc6)nc6ccccc6c5=O)cc4)c(OC)c3)=NO2)cc(OC)c1OC (stereo unspecified)	91.1%
COc1cc(Cn2ncc3ccc(NC(=O)c4cc5ccccc5oc4=N)cc32)cc(OC)c1OC	20.3%
CCOc1c(C#N)nnc2c(C#N)c(NC(=O)c3ccccc3)nn12	95%
COc1cc2c(cc1-c1c(C)noc1C)ncc1nc(C3CCCCC3)n(C3CCC(OC(F)F)CC3)c12 (stereo unspecified)	-12.2% (active)
Cc1cc(=O)[nH]c(N=Nc2c(O)[nH]c3ccccc23)n1	103%
COc1ccc(/C=C/c2c(C(=O)/C=C/c3ccc(F)cc3)c(C)nc3ccccc23)cc1	43.9%
CCCCN(CCCC)CC(C)(C)C(O)c1ccc(OC)c2ccccc12 (stereo unspecified)	4.57% (active)
Cc1c(C)c2c(c(C)c1OCC(=O)O)CC[C@@](C)(CCC[C@@H](C)CCC[C@@H](C)CCCC(C)C)O2	-4.29% [50 µM] (active)
Cn1c(I)c(C#C[Si](C)(C)C)c(=O)n(C(=O)c2ccccc2)c1=O	-66.2% (active)
O=C(NCCCNc1cc(-c2cn(-c3ccccc3)nc2-c2cccc(O)c2)ccn1)c1ccc(F)cc1	9.35% (active)
Cc1ccc2c(c1)Sc1c(ccc3ccccc13)N2	61.3%
O=C(Nc1ccc(-n2cc(-c3ccncc3)c(-c3ccc(Cl)c(O)c3)n2)cc1)N1CCOCC1	94%
Cc1cccc(Cc2cnc(NC(=O)c3ccc4nnsc4c3)s2)c1	77%
CC(=O)c1ccc(NCC(=O)Nc2ccccn2)cc1	107%
COC(=O)c1ccc(C2Nc3ccc(S(=O)(=O)Nc4ccc(C)c(C)c4)cc3C3OCCC23)cc1 (stereo unspecified)	52.6%
Cc1ccc(-c2cc(-c3cccnc3)[nH]c(=O)c2C#N)cc1	94%
Cn1ccc2c(c1=O)C(=O)c1nccc3c1c-2nc1ccccc13	-68.5% (active)
CCc1ccccc1-n1c(N)c(C#N)c(-c2ccc(N(C)C)cc2)c(C#N)c1=O	93.7%
